Laboratory results reported in the supplement of paper PMC8728848.
The sample as a whole holds a higher share of the strongest signals than the screen did.

Columns and labels:
Test in all cases: glycan array binding signal (z-score within array); higher = stronger binding
Details in all cases: glycan notation: IUPAC condensed, linker removed
[1] = tested on: Gal(b1-3)[Fuc(a1-4)]GlcNAc
How it was run: (§1)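 The binding signal is a Z-score computed within each array. Data were drawn from 3228 arrays in the Consortium for Functional Glycomics database, restricted to those with a known protein sequence. Scores were averaged over arrays of the same protein sequence at different concentrations or buffers, and over linkers, and negative values can be taken as non-binding.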

[2] = tested on: Gal(b1-4)GlcNAc(b1-2)Man(a1-3)[Gal(b1-4)GlcNAc(b1-2)Man(a1-6)]Man(b1-4)GlcNAc(b1-4)[Fuc(a1-6)]GlcNAc
How it was run: as §1

[3] = tested on: Gal(b1-4)GlcNAc(b1-2)Man(a1-3)[Gal(b1-4)GlcNAc(b1-2)Man(a1-6)][Gal(b1-4)GlcNAc(b1-4)]Man(b1-4)GlcNAc(b1-4)[Fuc(a1-6)]GlcNAc
How it was run: as §1

[4] = tested on: Gal(b1-4)GlcNAc(b1-2)Man(a1-3)[Gal(b1-4)GlcNAc(b1-2)][GlcNAc(b1-4)]Man(b1-4)GlcNAc(b1-4)GlcNAc
How it was run: as §1

[5] = tested on: Gal(b1-4)GlcNAc(b1-2)[Gal(b1-4)GlcNAc(b1-4)]Man(a1-3)[Gal(b1-4)GlcNAc(b1-2)[Gal(b1-4)GlcNAc(b1-6)]Man(a1-6)]Man(b1-4)GlcNAc(b1-4)GlcNAc
How it was run: as §1

[6] = tested on: Gal(b1-4)GlcNAc(b1-2)[Gal(b1-4)GlcNAc(b1-4)]Man(a1-3)[GlcNAc(b1-4)][Gal(b1-4)GlcNAc(b1-2)Man(a1-6)]Man(b1-4)GlcNAc(b1-4)GlcNAc
How it was run: as §1

[7] = tested on: Gal(b1-4)GlcNAc(b1-3)Gal(b1-4)GlcNAc(b1-2)Man(a1-3)[Gal(b1-4)GlcNAc(b1-3)Gal(b1-4)GlcNAc(b1-2)Man(a1-6)]Man(b1-4)GlcNAc(b1-4)GlcNAc
How it was run: as §1

[8] = tested on: Gal(b1-4)GlcNAc(b1-3)Gal(b1-4)GlcNAc(b1-3)Gal(b1-4)GlcNAc(b1-2)Man(a1-3)[Gal(b1-4)GlcNAc(b1-3)Gal(b1-4)GlcNAc(b1-3)Gal(b1-4)GlcNAc(b1-2)Man(a1-6)]Man(b1-4)GlcNAc(b1-4)[Fuc(a1-6)]GlcNAc
How it was run: as §1

[9] = tested on: Gal(b1-4)GlcNAc(b1-3)Gal(b1-4)GlcNAc(b1-3)Gal(b1-4)GlcNAc(b1-2)[Gal(b1-4)GlcNAc(b1-3)Gal(b1-4)GlcNAc(b1-3)Gal(b1-4)GlcNAc(b1-6)]Man(a1-6)[Gal(b1-4)GlcNAc(b1-3)Gal(b1-4)GlcNAc(b1-3)Gal(b1-4)GlcNAc(b1-2)Man(a1-3)]Man(b1-4)GlcNAc(b1-4)[Fuc(a1-6)]GlcNAc
How it was run: as §1

[10] = tested on: Gal(b1-3)[Neu5Ac(a2-6)]GlcNAc(b1-4)Gal(b1-4)Glc
How it was run: as §1

[11] = tested on: Gal(b1-4)GalNAc(a1-3)[Fuc(a1-2)]Gal(b1-4)GlcNAc
How it was run: as §1

Gal(b1-4)Gal = tested on: Gal(b1-4)Gal
How it was run: as §1

Gal(b1-4)Glc6S = tested on: Gal(b1-4)Glc6S
How it was run: as §1

[12] = tested on: Gal(b1-4)GlcNAc(b1-3)Gal(b1-4)GlcNAc(b1-2)[Gal(b1-4)GlcNAc(b1-3)Gal(b1-4)GlcNAc(b1-6)]Man(a1-6)[Gal(b1-4)GlcNAc(b1-3)Gal(b1-4)GlcNAc(b1-2)Man(a1-3)]Man(b1-4)GlcNAc(b1-4)[Fuc(a1-6)]GlcNAc
How it was run: as §1

[13] = tested on: Gal(b1-4)GlcNAc(b1-3)Gal(b1-4)GlcNAc(b1-3)Gal(b1-4)GlcNAc(b1-2)Man(a1-3)[Gal(b1-4)GlcNAc(b1-3)Gal(b1-4)GlcNAc(b1-3)Gal(b1-4)GlcNAc(b1-2)Man(a1-6)]Man(b1-4)GlcNAc(b1-4)GlcNAc
How it was run: as §1

[14] = tested on: Gal(b1-4)GlcNAc(b1-2)Man(a1-6)Man(b1-4)GlcNAc(b1-4)GlcNAc
How it was run: as §1

[15] = tested on: Gal(b1-4)GlcNAc(b1-2)[Gal(b1-4)GlcNAc(b1-6)]Man(a1-6)[GlcNAc(b1-4)][Gal(b1-4)GlcNAc(b1-2)Man(a1-3)]Man(b1-4)GlcNAc(b1-4)GlcNAc
How it was run: as §1

Chain of PILRb (Mus musculus), Q2YSF2 (Q2YSF2 entry or part of it): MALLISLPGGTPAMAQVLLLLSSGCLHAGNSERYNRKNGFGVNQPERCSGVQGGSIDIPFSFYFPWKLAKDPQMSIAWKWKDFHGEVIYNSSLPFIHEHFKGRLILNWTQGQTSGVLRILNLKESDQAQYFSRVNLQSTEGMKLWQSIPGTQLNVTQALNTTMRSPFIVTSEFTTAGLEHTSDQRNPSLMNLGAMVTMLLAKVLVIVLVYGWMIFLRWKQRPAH
Chain of CHI3L1 (Homo sapiens), P36222 (P36222 whole entry): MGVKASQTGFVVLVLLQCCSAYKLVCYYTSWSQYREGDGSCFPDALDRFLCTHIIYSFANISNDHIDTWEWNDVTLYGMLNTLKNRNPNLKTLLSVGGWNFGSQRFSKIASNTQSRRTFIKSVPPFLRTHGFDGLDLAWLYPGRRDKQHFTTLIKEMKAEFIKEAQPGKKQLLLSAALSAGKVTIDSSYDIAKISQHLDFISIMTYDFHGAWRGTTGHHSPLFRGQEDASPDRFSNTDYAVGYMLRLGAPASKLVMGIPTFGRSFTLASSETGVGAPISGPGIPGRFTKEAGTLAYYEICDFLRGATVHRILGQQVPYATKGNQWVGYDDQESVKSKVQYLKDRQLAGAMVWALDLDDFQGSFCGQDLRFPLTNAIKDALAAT
Chain of Avaren (Actinomycete K97) (chain, as listed by the source): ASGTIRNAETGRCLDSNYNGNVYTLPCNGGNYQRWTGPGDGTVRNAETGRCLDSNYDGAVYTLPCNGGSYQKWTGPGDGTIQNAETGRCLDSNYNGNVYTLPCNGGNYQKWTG
Chain of PILRa (Mus musculus), Q2YSF3 (Q2YSF3 entry or part of it): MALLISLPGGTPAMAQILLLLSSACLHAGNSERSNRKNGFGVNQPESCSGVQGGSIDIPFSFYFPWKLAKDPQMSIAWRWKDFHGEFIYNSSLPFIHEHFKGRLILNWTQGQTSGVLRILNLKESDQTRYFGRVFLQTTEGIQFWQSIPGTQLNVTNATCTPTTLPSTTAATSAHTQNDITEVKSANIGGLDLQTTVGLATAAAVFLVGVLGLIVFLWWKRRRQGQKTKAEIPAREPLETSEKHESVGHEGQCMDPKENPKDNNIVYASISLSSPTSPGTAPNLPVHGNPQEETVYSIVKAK
Chain of C3b (Homo sapiens), P01024 (P01024 23-667): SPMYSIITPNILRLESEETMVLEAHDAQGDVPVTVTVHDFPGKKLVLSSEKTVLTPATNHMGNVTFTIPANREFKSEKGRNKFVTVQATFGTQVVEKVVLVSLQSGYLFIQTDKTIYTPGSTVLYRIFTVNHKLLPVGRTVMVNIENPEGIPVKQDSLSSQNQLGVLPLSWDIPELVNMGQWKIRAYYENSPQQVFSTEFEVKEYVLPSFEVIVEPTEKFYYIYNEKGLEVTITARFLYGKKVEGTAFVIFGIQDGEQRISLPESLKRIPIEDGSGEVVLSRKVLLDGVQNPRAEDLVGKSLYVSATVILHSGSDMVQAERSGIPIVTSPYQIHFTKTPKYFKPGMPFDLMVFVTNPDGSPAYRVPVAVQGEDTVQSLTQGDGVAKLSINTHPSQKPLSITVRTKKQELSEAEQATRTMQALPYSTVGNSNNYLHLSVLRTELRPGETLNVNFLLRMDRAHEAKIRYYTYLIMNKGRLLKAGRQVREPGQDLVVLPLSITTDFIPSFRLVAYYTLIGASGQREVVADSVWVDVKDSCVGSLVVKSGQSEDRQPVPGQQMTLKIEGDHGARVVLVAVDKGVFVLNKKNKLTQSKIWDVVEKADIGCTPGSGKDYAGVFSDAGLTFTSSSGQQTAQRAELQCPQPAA
Chain of wLAT-1A (Homo sapiens), Q01650 (Q01650 whole entry): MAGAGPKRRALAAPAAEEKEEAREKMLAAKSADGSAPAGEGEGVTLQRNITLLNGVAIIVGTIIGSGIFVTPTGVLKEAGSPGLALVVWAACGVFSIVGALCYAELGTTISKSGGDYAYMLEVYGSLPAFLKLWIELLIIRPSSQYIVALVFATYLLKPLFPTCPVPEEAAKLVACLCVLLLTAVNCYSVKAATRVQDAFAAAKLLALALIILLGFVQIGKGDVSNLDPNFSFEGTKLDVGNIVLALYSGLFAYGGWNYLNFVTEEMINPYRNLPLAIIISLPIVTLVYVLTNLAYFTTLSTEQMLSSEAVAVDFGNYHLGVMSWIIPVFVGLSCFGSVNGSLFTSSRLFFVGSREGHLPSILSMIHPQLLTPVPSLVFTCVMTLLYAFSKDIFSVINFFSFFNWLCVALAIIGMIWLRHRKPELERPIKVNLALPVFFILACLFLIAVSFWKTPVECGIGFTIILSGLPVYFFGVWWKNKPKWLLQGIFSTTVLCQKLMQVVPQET
Chain of Regenerating Gene IV (Homo sapiens), Q9BYZ8 (Q9BYZ8 whole entry, looked up): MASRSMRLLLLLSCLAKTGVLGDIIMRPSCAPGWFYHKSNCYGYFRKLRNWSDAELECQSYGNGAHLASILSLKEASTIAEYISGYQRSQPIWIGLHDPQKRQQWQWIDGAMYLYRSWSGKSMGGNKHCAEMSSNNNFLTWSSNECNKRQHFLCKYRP
Chain of Aggrecan (Rattus norvegicus), NP_071526 (chain, as listed by the source): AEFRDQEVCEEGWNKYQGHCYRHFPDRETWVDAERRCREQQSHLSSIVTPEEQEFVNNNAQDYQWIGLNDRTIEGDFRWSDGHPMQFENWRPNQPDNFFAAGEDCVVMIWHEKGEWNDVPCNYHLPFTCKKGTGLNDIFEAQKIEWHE

Q: With C3b (Homo sapiens), P01024 as the substance, how does the “glycan array binding signal (z-score)” value [1] read?
A: The value was 0.283.

Q: For Aggrecan (Rattus norvegicus), NP_071526, which “glycan array binding signal (z-score)” value [1] is on record?
A: The value was 4.94.

Q: How did the “glycan array binding signal (z-score)” value ([1]; mutation: R125K) turn out when Siglec-8 (Homo sapiens), Q9NYZ4 was run?
A: Its value is -0.408.

Q: What about the “glycan array binding signal (z-score)” value [2] of the same substance?
A: Its value is -0.08.

Q: And the “glycan array binding signal (z-score)” value ([3]; mutation: R125K)?
A: The value was -0.535.

Q: What about the “glycan array binding signal (z-score)” value [4] of the same substance?
A: The value was -0.068.

Q: And the “glycan array binding signal (z-score)” value [5]?
A: Its value is -0.067.

Q: And the “glycan array binding signal (z-score)” value ([6]; mutation: R125K)?
A: The value was -0.113.

Q: And the “glycan array binding signal (z-score)” value [7]?
A: Its value is 0.515.

Q: What about the “glycan array binding signal (z-score)” value ([7]; mutation: R125K) of the same substance?
A: Its value is 2.56.

Q: And the “glycan array binding signal (z-score)” value [8]?
A: The value was 0.69.

Q: What about the “glycan array binding signal (z-score)” value ([9]; mutation: R125K) of the same substance?
A: Its value is 0.13.

Q: HARE (Homo sapiens), Q8WWQ8 was tested. Which “glycan array binding signal (z-score)” value [10] did it give?
A: The value was 1.92.

Q: With wLAT-1A (Homo sapiens), Q01650 as the substance, how does the “glycan array binding signal (z-score)” value [11] read?
A: The value was -0.62.

Q: PILRb (Mus musculus), Q2YSF2 was tested. Which “glycan array binding signal (z-score)” value [11] did it give?
A: The value was -0.547.

Q: And the “glycan array binding signal (z-score)” value (Gal(b1-4)Gal)?
A: Its value is 0.167.

Q: And the “glycan array binding signal (z-score)” value (Gal(b1-4)Glc6S)?
A: The value was 1.22.

Q: And the “glycan array binding signal (z-score)” value [4]?
A: Its value is -0.5.

Q: Which “glycan array binding signal (z-score)” value (Gal(b1-4)Gal) does the source give for MpAFP RI GFP (Marinomonas primoryensis) here?
A: The value was -0.4.

Q: And the “glycan array binding signal (z-score)” value [7]?
A: The value was 2.61.

Q: And the “glycan array binding signal (z-score)” value [12]?
A: Its value is 5.48.

Q: What about the “glycan array binding signal (z-score)” value [9] of the same substance?
A: Its value is 3.87.

Q: How did the “glycan array binding signal (z-score)” value (Gal(b1-4)Glc6S) turn out when “Regenerating Gene IV (Homo sapiens), Q9BYZ8” was run?
A: The value was 2.4.

Q: Which “glycan array binding signal (z-score)” value [3] does the source give for Avaren (Actinomycete K97) here?
A: Its value is -0.121.

Q: And the “glycan array binding signal (z-score)” value [13]?
A: Its value is -0.051.

Q: CHI3L1 (Homo sapiens), P36222 was tested. Which “glycan array binding signal (z-score)” value [14] did it give?
A: Its value is -0.062.

Q: And the “glycan array binding signal (z-score)” value [6]?
A: Its value is -0.131.

Q: PILRa (Mus musculus), Q2YSF3 was tested. Which “glycan array binding signal (z-score)” value [15] did it give?
A: The value was -0.088.
